Screens (PubChem BioAssay)
Shown are actives, neighbours in structure and some others; about 21% of the full set was active somewhere.
IL-1B inflam inh = inflammasome signaling inhibition, IL-1 beta readout; THP-1 LPS/ATP IL-1B secretion, AlphaLISA, 16 h; stronger effect = lower value; activity change, % at 57.5 µM; 4.7% of 360,000 active; AID 743279; in the data active means activity change below about -50%; inconclusive means mostly about -30% to -49%
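THP-1 cells pretreated 1 hr with compounds (up to 57.5 uM final), then stimulated with LPS (250 ng/mL final) plus ATP (1.25 mM final); secreted IL-1B measured by AlphaLISA after 16 hr, decreased signal indicating inhibition.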
RORg inh = ROR gamma (mouse) transcription inhibition. P51450. Drosophila S2 Gal4-RORgamma UAS-luciferase reporter, 20 h. Potency, µM (doses to about 53.6 µM), for inactives: at the top dose activity change, negative = inhibition, actives largely listed as inhibitors. 5.4% of 310,000 active. AID 2551; further: potency means the concentration at half of the fitted maximal effect; nearly all actives have a fitted effect of over 60% in size
Target sequence (P51450 whole entry, looked up, the tested form may be a part): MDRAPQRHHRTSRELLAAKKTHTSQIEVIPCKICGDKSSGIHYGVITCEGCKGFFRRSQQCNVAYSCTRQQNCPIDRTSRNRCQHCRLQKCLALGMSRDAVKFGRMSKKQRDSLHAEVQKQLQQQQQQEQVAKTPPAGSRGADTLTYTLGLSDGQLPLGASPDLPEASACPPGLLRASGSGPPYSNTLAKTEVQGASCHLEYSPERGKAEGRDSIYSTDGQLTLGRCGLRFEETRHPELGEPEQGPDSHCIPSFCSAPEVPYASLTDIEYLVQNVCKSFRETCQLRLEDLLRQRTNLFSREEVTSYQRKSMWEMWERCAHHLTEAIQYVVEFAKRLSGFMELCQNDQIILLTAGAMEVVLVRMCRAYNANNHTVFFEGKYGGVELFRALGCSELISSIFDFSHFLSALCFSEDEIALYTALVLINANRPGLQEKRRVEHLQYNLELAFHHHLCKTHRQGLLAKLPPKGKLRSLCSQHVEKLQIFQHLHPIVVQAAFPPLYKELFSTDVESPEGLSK
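Compounds are pin-transferred onto Drosophila Schneider cells expressing a copper-inducible Gal4–ROR gamma transactivation domain fusion. After 1 hr, copper sulfate is added to 700 uM final; luciferase is read 20 hr later.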
TDP1 cell noCPT = qHTS for Inhibitors of human tyrosyl-DNA phosphodiesterase 1 (TDP1): qHTS in cells in absence of CPT; 15% of 420,000 active; Potency, µM (titrated, usually from 46.2 µM), inactives show at the highest dose activity change, negative = growth inhibition, usual class: inhibitors; DT40 Tdp1-/- hTDP1 cells, no CPT, ATP luminescence, 48 h; further: potency means the concentration at half of the fitted maximal effect; nearly all actives have a fitted effect of over 55% in size
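DT40 Tdp1-/-;hTDP1 cells, no CPT (DMSO vehicle only), 400 cells/well; compounds pin-transferred; ≥48 hr, 37 °C; CellTiter-Glo 30 min RT dark, luminescence read.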
VP16 counter = Gal4-VP16 reporter inhibition counter-screen. Drosophila S2 Gal4-VP16 UAS-luciferase, luminescence, 20 h. Potency, µM (series often up to 53.6 µM), for inactives: at the top dose activity, negative = inhibition, hits mostly inhibitors. 3.5% of 310,000 active;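 further: Gal4-VP16 expression switched on by copper sulfate through the metallothionein promoter; potency means the concentration at half of the fitted maximal effect; nearly all actives have a fitted effect of over 50% in size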
TDP1 cell CPT = growth inhibition of DT40 Tdp1-/-;hTDP1 cells with camptothecin (screen for TDP1 inhibitors); 12% of 420,000 active; chicken DT40 Tdp1-/-;hTDP1 cells + 20 nM CPT, ATP luminescence, 48 h; AID 686979; Potency, µM (series often up to 46.2 µM), for the others: top-dose activity change, negative = growth inhibition, actives largely listed as inhibitors; further: potency means the concentration at half of the fitted maximal effect; nearly all actives have a fitted effect of over 55% in size
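Chicken DT40 Tdp1-/- cells stably complemented with human TDP1 were seeded at 400 cells/well in medium containing 20 nM camptothecin, exposed to pin-transferred compounds, and grown at 37 °C for at least 48 hr. Viability was read as ATP luminescence.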
ELG1 repair inh = inhibitors of ELG1-dependent DNA repair in HEK293T cells. HEK293T ELG1-luciferase reporter, luminescence, 16 h; DNA damage induced by 5-fluorouridine. Potency, µM (titrated, usually from 46.1 µM), inactives show at the highest dose activity change, negative = inhibition, most hits filed as inhibitors. 2.3% of 330,000 active; further: potency means the concentration at half of the fitted maximal effect; nearly all actives have a fitted effect of over 55% in size
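Luminescence from the luciferase reporter, measured 30 min after ONE-Glo reagent at room temperature, was the read-out. Beforehand, 2,000 cells per well were exposed for 16 hr at 37 °C to 5-fluorouridine together with compound or vehicle.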
An asterisk follows results filed as active; [ ] = remark or other dose. Unless noted, the call rests on the fitted dose curve; in most records, active means well fitted curve in the direction sought with a large enough effect; inconclusive means small, poorly fitted or top-dose-only effect, or another doubt; inactive means no such curve, though single readings can be large; an effect the other way counts as inactive or inconclusive. On the % scale 0 is the no-effect control and ±100 the full control effect.

Results for COc1ccc(Cl)cc1S(=O)(=O)N1CCN=C1C ?
IL-1B inflam inh: 0; RORg inh: -21%; TDP1 cell noCPT: inconclusive; VP16 counter: 4%; TDP1 cell CPT: 18µM*; ELG1 repair inh: 14%

What do the screens show for `COc1ccc(CCNC(=O)CSc2cc(=O)n(C)c3ccccc23)cc1OC`?
TDP1 cell noCPT: -12%; TDP1 cell CPT: -13%

How did COc1ccc(CNS(=O)(=O)c2ccc3c(c2)N(C(C)=O)CC(C)S3)cc1 (stereo unspecified) do in these assays?
IL-1B inflam inh: -3; RORg inh: 44%; TDP1 cell noCPT: 9.2µM*; VP16 counter: inconclusive; TDP1 cell CPT: inconclusive; ELG1 repair inh: inconclusive

Results for Cc1noc(C)c1S(=O)(=O)N1CCC(C(=O)NCCN2CCC(C)CC2)CC1 ?
IL-1B inflam inh: -8; RORg inh: -31%; TDP1 cell noCPT: 6%; VP16 counter: -14%; TDP1 cell CPT: -11%; ELG1 repair inh: -1%

Results for COc1ccc(NC(=O)CN2CCN(CC(=O)Nc3ccccc3Cl)CC2)c(OC)c1 ?
IL-1B inflam inh: 0; RORg inh: 11%; TDP1 cell noCPT: 18µM*; VP16 counter: 5%; TDP1 cell CPT: 18µM*; ELG1 repair inh: inconclusive

How did CCOC(=O)Cc1ccc(Nc2nc(NC)nc3ccsc23)cc1 do in these assays?
IL-1B inflam inh: -12; TDP1 cell noCPT: 18µM*; TDP1 cell CPT: 21µM*

Results for OC1(c2cccnc2)CCN(Cc2ccc3c(c2)CN(Cc2ccsc2)CCO3)CC1 ?
TDP1 cell noCPT: -23%; TDP1 cell CPT: 9%[9.04 µM]

How did CCOc1cc2[nH]c(=O)n(Cc3ccc(C(=O)NCCCN4CCC(C)CC4)cc3)c(=O)c2cc1OCC do in these assays?
IL-1B inflam inh: 18; RORg inh: 1%; TDP1 cell noCPT: 23µM*; VP16 counter: 4%; TDP1 cell CPT: inconclusive; ELG1 repair inh: 17%

What do the screens show for `Cc1ccc(C)c(SCC(=O)Nc2ccc(C)c(S(=O)(=O)N3CCOCC3)c2)c1`?
IL-1B inflam inh: -6; TDP1 cell noCPT: 13µM*; TDP1 cell CPT: 23µM*; ELG1 repair inh: inconclusive

How did CCCCN1C(=O)/C(=C(/C#N)C(=O)N2CCCC2)c2ccccc21 do in these assays?
IL-1B inflam inh: 9; RORg inh: 21%; TDP1 cell noCPT: 21µM*; VP16 counter: 2%; TDP1 cell CPT: 16µM*; ELG1 repair inh: 0%

Results for O=C(NC(=S)Nc1nc(-c2ccc(Br)cc2)cs1)c1ccco1 ?
IL-1B inflam inh: 7; RORg inh: 2.8µM*; TDP1 cell noCPT: inconclusive; VP16 counter: 8%; TDP1 cell CPT: -18%; ELG1 repair inh: -5%

Results for CS(=O)(=O)Nc1cccc(NC(=O)c2ccc(-n3ccnc3)c3ccoc23)c1 ?
IL-1B inflam inh: -28; TDP1 cell noCPT: 15µM*; TDP1 cell CPT: 13µM*

Results for COc1cc(OC)cc(C(=O)Oc2c(CN3CCOCC3)cc(Cl)c3cccnc23)c1 ?
IL-1B inflam inh: -6; RORg inh: 4.5µM*; TDP1 cell noCPT: inconclusive; VP16 counter: 3.2µM*; TDP1 cell CPT: inconclusive; ELG1 repair inh: 16µM*

What do the screens show for `CCOc1ccc(N(CC(=O)N/N=C/c2ccccn2)S(=O)(=O)c2ccc(Cl)cc2)cc1`?
IL-1B inflam inh: 33; RORg inh: 10µM*; TDP1 cell noCPT: 21µM*; VP16 counter: inconclusive; TDP1 cell CPT: inconclusive; ELG1 repair inh: 1%

How did S=c1[nH]nc(-c2ccncc2)n1/N=C/c1cn(-c2ccccc2)nc1-c1ccccc1 do in these assays?
IL-1B inflam inh: 75; RORg inh: -10%; TDP1 cell noCPT: inconclusive; VP16 counter: 1%; TDP1 cell CPT: inconclusive; ELG1 repair inh: -4%

How did O=C(COC(=O)Cc1c[nH]c2ccccc12)Nc1ccccc1C(F)(F)F do in these assays?
IL-1B inflam inh: 12; TDP1 cell noCPT: 0%; TDP1 cell CPT: -19%; ELG1 repair inh: 0%

How did C=CCNC(=O)/C(C#N)=C/c1ccc(OS(=O)(=O)c2ccc(C)cc2)c(OC)c1 do in these assays?
IL-1B inflam inh: -79*; RORg inh: 11µM*; TDP1 cell noCPT: inconclusive; VP16 counter: inconclusive; TDP1 cell CPT: inconclusive; ELG1 repair inh: inconclusive

Results for CC1CCCCC1NC(=S)Nc1cccc(S(=O)(=O)N(C)C)c1 (stereo unspecified) ?
IL-1B inflam inh: -11; RORg inh: inconclusive; TDP1 cell noCPT: inconclusive; VP16 counter: 5%[10 µM]; TDP1 cell CPT: inconclusive; ELG1 repair inh: -18%

What do the screens show for `O=C(c1ccc(N2CCC(NCCCn3ncc4ccccc43)CC2)cc1)N1CCOCC1`?
TDP1 cell noCPT: -13%; TDP1 cell CPT: 7%[9.04 µM]

What do the screens show for `CCOc1ccc2[nH]c(=O)c(C(c3nnnn3Cc3ccco3)N3CCCC(C)C3)cc2c1` (stereo unspecified)?
IL-1B inflam inh: -18; RORg inh: 28%; TDP1 cell noCPT: -26%; VP16 counter: -3%; TDP1 cell CPT: inconclusive; ELG1 repair inh: -4%

How did Cc1cc(NC(=O)CSc2nc3ccccc3c(=O)n2C2CCCC2)no1 do in these assays?
IL-1B inflam inh: 28; RORg inh: 0%; TDP1 cell noCPT: 0.92µM*; VP16 counter: -4%; TDP1 cell CPT: 1µM*; ELG1 repair inh: 7%

How did O=C(NCCc1nnc2n1CCN(Cc1ccc(F)cc1)CC2)c1ccc(F)cc1 do in these assays?
TDP1 cell noCPT: -5%; TDP1 cell CPT: 10%

Results for Cc1nc(SCC(=O)NCc2cccs2)nc(C)c1C ?
IL-1B inflam inh: 37; RORg inh: inconclusive; TDP1 cell noCPT: 5%; VP16 counter: 0%; TDP1 cell CPT: 15%; ELG1 repair inh: -20%

Results for O=C(/C=C/c1cccc([N+](=O)[O-])c1)NC(=S)Nc1ccccc1C(=O)O ?
RORg inh: inconclusive; VP16 counter: inconclusive; ELG1 repair inh: 13%

Results for Cc1ccc(NC(=O)c2cc(S(=O)(=O)N3CCC(C)CC3)cn2C)cc1Cl ?
TDP1 cell noCPT: -13%; TDP1 cell CPT: -14%
